Source: PubChem (The Scripps Research Institute Molecular Screening Center)
hgDAF12 agonist = H. glycines DAF-12 receptor agonists, primary screen, cell-based, luminescence, HEK293, GAL4 fusion, UAS-luciferase. activation, % at 6.8 µM. Nuclear hormone receptor DAF-12 (Heterodera glycines), GAL4 fusion. HEK293 GAL4-hgDAF12 UAS-luciferase reporter, agonist luminescence; normalized to butyrate control. hit rate 1.8% among 370,000;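 active means activation above a cutoff set at the mean of all screened compounds plus 3 SD, cut at about 10% in these data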
DAX1 inh-1 = DAX1 (NR0B1) inhibitors, primary screen, cell-based, HEK293, Gal4-DAX1, luciferase luminescence; Nuclear receptor subfamily 0 group B member 1 (Homo sapiens), P51843; HEK293 Gal4-DAX1 luciferase reporter; hit rate 0.99% among 340,000; inhibition, % at 6.75 µM;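 active means inhibition above the mean over all tested compounds plus 3 SD, cut at about 4.2% in these data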;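 further: inhibition shows as a rise in luminescence from relieved DAX1 repression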
Target sequence (P51843 207-470 limits assumed): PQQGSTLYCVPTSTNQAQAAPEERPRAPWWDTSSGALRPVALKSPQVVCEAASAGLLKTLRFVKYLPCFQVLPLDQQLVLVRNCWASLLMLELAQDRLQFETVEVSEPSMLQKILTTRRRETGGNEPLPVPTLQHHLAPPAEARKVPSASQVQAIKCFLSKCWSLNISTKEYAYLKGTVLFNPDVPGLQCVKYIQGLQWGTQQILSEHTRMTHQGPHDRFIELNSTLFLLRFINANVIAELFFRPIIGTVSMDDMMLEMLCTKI
DAX1 inh-2 = DAX1 (NR0B1) inhibitors on StAR promoter, primary screen, cell-based, luminescence, SF-1 (NR5A1), full-length DAX-1. HEK293T StAR-luciferase reporter, SF-1/DAX-1 repression relief. inhibition, % at 6.8 µM. hit rate 1.1% among 370,000. AID 652010, 2013;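 active means inhibition above the mean over all tested compounds plus 3 SD, cut at about 3.6% in these data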;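 further: higher inhibition means more luminescence from relief of DAX-1 repression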
ssDAF12 agonist = S. stercoralis DAF-12 nuclear receptor activators, primary screen, cell-based, luminescence, HEK293, GRIP1 co-expression, lit1-tk-luc; Nuclear hormone receptor DAF-12 (Strongyloides stercoralis); HEK293 ssDAF-12/GRIP1 lit1-tk-luc reporter; % of 3 µM dafachronic acid response; activation, % at 6.8 µM; hit rate 1% among 370,000; AID 652126, 2013;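 active means activation above the mean over all tested compounds plus 3 SD, cut at about 0.9% in these data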
Wee1 stabilizer = Wee1 degradation inhibitors, primary screen, cell-based, HeLa, Wee1K328M-luciferase, luminescence | Wee1-like protein kinase (Homo sapiens), P30291 | hit rate 1.2% among 220,000 | HeLa Luc-Wee1K328M stability; 100% = proteasome inhibitor MG132 effect | reporter increase, % at 5 µM;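 active means activation above the mean of all tested compounds plus 3 SD, set per screening run, cut at about 8.8% in these data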;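 further: cells exposed to compound for 20 h before luminescence read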
hcDAF-12 act = H. contortus DAF-12 nuclear receptor activators, primary screen, cell-based, luminescence, HEK293, lit1-tk-luc reporter; HEK293 hcDAF-12 lit1-tk-luc reporter; 0% DMSO, 100% Δ7-dafachronic acid; activation, % at 6.8 µM; hit rate 1.4% among 370,000;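 active means activation above the mean of all tested compounds plus 3 SD, cut at about 5.5% in these data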
DAX1 inh confirm = DAX1 (NR0B1) inhibitors relieving SF-1 repression, confirmation, cell-based, luminescence, HEK293T, full-length DAX-1, SF-1 activated StAR promoter | shares compounds with DAX1 inh-2 | HEK293T StAR-promoter luciferase reporter, SF-1/DAX-1 repression | inhibition, % at 6.8 µM | hit rate 87% among 2,400;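 active means inhibition above the average of every tested compound plus 3 SD, cut at about 3.8% in these data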
SF1 AF2mut Luc = StAR reporter signal changes without DAX1, counter-screen for DAX1 inhibitor project, cell-based, luminescence, AF-2 mutant SF-1, transactivation. shares compounds with DAX1 inh-2. inhibition, % at 6.8 µM. hit rate 78% among 2,400. AID 652136, 2013. HEK293 StAR-luciferase, SF-1 AF2 mutant;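 active means inhibition above the mean of all tested compounds plus 3 SD, cut at about 3% in these data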
A number is an active result; . = inactive; / = not tested or not shown. Rows were chosen to be rich in hits. Some 4.6% of all compounds tested hit in one or more screens of this group.

SMILES	hgDAF12 agonist	DAX1 inh-1	DAX1 inh-2	ssDAF12 agonist	Wee1 stabilizer	hcDAF-12 act	DAX1 inh confirm	SF1 AF2mut Luc
CCOC(=O)[C@]12CCCC=C1N(CCCOC)C(=O)[C@@H]2CC(=O)N1CCCCC1	.	/	.	.	/	.	/	/
O=C(N/N=C/c1ccc2c(c1)OCO2)c1ccccn1	.	.	4.7	.	.	.	11	.
Cc1ccc(OCC(=O)N(Cc2ccccc2)c2c(N)n(Cc3ccccc3)c(=O)[nH]c2=O)c(C)c1	.	.	.	.	/	.	/	/
COc1ccc(-c2nc3c(C)cc(Br)cn3c2Cc2ccsc2)cc1OC	.	/	.	.	/	.	/	/
CCc1ccc(NC(=O)N2CCCCCC2)cc1	.	.	5.2	.	/	.	9.8	7.0
Cc1ccc2nc(-c3ccc(F)cc3)c(Cc3cccc(Cl)c3)n2c1	.	/	9.6	.	/	.	7.5	4.3
O=C(Nc1ccc(Br)cc1)N1CCCCCC1	.	.	7.2	.	/	.	4.8	3.3
COc1ccc(CNC(=O)C2CCC(=O)N(C3CCCCCC3)C2)c(OC)c1 (configuration not stated)	.	.	.	.	/	.	/	/
Cc1nnc(NC(=O)c2ccc(-c3ccc(Cl)cc3)o2)s1	.	.	.	.	/	.	/	/
CCCCc1nnc(NC(=O)C2=COCCO2)s1	.	.	7.3	1.0	/	.	7.3	5.6
c1ccc(Cn2c(-c3ccco3)nc3nc4ccccc4nc32)cc1	.	.	.	.	.	.	/	/
Cc1[nH]nc(SCC(=O)NCc2ccc(Cl)cc2)c1[N+](=O)[O-]	.	.	.	.	.	.	/	/
COc1cc(/C=C(\C#N)C(=O)Nc2ccccc2F)ccc1OCCN1CCOCC1	.	.	4.5	.	/	.	5.0	.
CN(Cc1ccccc1)C(=O)CN1C(=O)NC2(CCCC2)C1=O	.	.	.	.	/	.	/	/
Nc1ccc(CCC(=O)N2CCCC2)cc1	.	.	.	.	/	.	/	/
CCCc1ccc(Oc2cc(Cl)nc(N)n2)cc1	.	.	.	.	.	.	/	/
O=C(Nc1ccc(Cl)c(Cl)c1)N1CCCCCC1	.	.	5.3	.	/	.	8.8	4.8
CCN(CC(=O)Nc1ccc2c(c1)OCCO2)C(=O)c1ccc(C(F)(F)F)cc1	.	.	5.2	.	/	.	5.9	3.0
CC(=O)c1c(C)[nH]c(C(=O)Nc2ccc(C)c(C)c2)c1C	.	.	4.6	.	.	.	10	7.4
COc1ccc(/C=C/c2cc(C(=O)O)c3ccccc3n2)cc1	12.8	.	4.5	1.0	.	6.0	9.8	3.2
COc1ccc(C)cc1NC(=O)CN1CCN(S(=O)(=O)c2ccc3ccccc3c2)CC1	.	.	.	.	/	.	/	/
O=C(NNC(=S)Nc1ccc(Cl)cc1)c1ccccc1	.	.	4.5	.	/	.	7.1	4.2
COc1ccccc1N/N=C(\C#N)C(=N)N1CCOCC1	.	.	.	.	.	.	/	/
Cc1ccc(C)c(OCCC(=O)OCC(=O)Nc2cccc(S(=O)(=O)N3CCCC3)c2)c1	.	.	.	.	/	.	/	/
